Data published in PubChem BioAssay (EPA / NIEHS).
Records with an inconclusive call do not appear. Active and inactive are the calls of the source. Rule for the calls, unless noted: active = hit-call score of the fitted dose curve at least 0.9, where 1 is the maximum; inactive = score below 0.9.

Key:
[1] = ATG_PBREM_CIS: Attagene CIS-FACTORIAL HepG2 Assay for human Phenobarbital-responsive Enhancer Module (PBREM) (AID 2282955); conditions: HepG2 PBREM cis-reporter, Attagene multiplexed transcription; actives raise or lower the signal
Procedure, shortened: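 Fluorescence of labelled reporter cDNA fragments, resolved by capillary electrophoresis, gives mRNA induction in transfected HepG2 cells treated for 24 h; DMSO serves as negative control and baseline.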

[2] = molecular target: Paired box protein Pax-6 (Homo sapiens) (UniProt P26367); assay: ATG_Pax6_CIS: Attagene CIS-FACTORIAL HepG2 Assay for human Paired Box 6 (PAX6) (AID 2282956); conditions: HepG2 CIS-FACTORIAL PAX6 reporter transcription, RNA readout; actives raise or lower the signal
Procedure, shortened: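 Fluorescent RT-PCR products separated by capillary electrophoresis report PAX6-linked promoter mRNA in HepG2 cells 24 h post-dose. Curves fitted bidirectionally, DMSO as negative control.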

[3] = ATG_PXRE_CIS: Attagene CIS-FACTORIAL HepG2 Assay for human Pregnane X Receptor Element (PXRE) (AID 2282957); conditions: HepG2 Attagene CIS-FACTORIAL PXRE reporter, mRNA; actives raise or lower the signal
Procedure, shortened: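 After a 24 h chemical incubation, total RNA from transfected HepG2 cells was reverse-transcribed and reporter cDNA amplified, FAM-labeled, HpaI-digested and sized by capillary electrophoresis. DMSO served as baseline for bidirectional curve fitting.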

[4] = ATG_PPRE_CIS: Attagene CIS-FACTORIAL HepG2 Assay for human Peroxisome Proliferator-activated Response Element (PPRE) (AID 2282958); conditions: HepG2 PPRE cis-element reporter, Attagene transcription factor profiling; actives raise or lower the signal
Procedure, shortened: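 Cells are first transfected transiently with the multiplexed reporter library, then dosed for 24 h. Total RNA is reverse-transcribed, amplified, fluorescently end-labeled and HpaI-cut before capillary electrophoresis; activity is fitted bidirectionally against DMSO controls.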

[5] = ATG_Sox_CIS: Attagene CIS-FACTORIAL HepG2 Assay for human SRY-box transcription factor (SOX) (AID 2282960); conditions: HepG2 Attagene cis-factorial SOX reporter, mRNA; actives raise or lower the signal
Procedure, shortened: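 Transient MRTU transfection of HepG2; 24 h compound incubation; TriZol RNA, oligo(dT) RT, PCR, 6-FAM primer extension, HpaI cut, CE. Bidirectional fit, DMSO = baseline.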

[6] = molecular target: Transcription factor Sp1 (Homo sapiens) (UniProt P08047); assay: ATG_Sp1_CIS: Attagene CIS-FACTORIAL HepG2 Assay for human Specificity Protein 1 (Sp1) (AID 2282961); conditions: HepG2 Sp1 cis-reporter transcription, actives raise or lower the signal
Procedure, shortened: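 Endogenous Sp1 activity was gauged in human liver HepG2 cells bearing transfected reporter units under a cis-regulating promoter. After 24 h dosing, reporter mRNA was quantified by RT-PCR with capillary electrophoresis, and activity fitted bidirectionally versus DMSO.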

[7] = ATG_SREBP_CIS: Attagene CIS-FACTORIAL HepG2 Assay for human Sterol Regulatory Element Binding (SREBP) (AID 2282962); conditions: HepG2 Attagene cis-factorial SREBP reporter, mRNA; actives raise or lower the signal
Procedure, shortened: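 Endogenous factor activity is measured in HepG2 through multiplexed reporter units under cis-element control. Following a 24 h incubation, reporter transcripts are reverse-transcribed, PCR-amplified and sized by capillary electrophoresis; activity is fitted in both directions relative to DMSO.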

[8] = molecular target: Signal transducer and activator of transcription 3 (Homo sapiens) (UniProt P40763); assay: ATG_STAT3_CIS: Attagene CIS-FACTORIAL HepG2 Assay for human Signal Transducer and Activator of Transcription 3 (STAT3) (AID 2282963); conditions: HepG2, Attagene cis-factorial STAT3 reporter transcription; actives raise or lower the signal
Procedure, shortened: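 Fluorescence intensity of 6-FAM-labelled reporter fragments, separated by capillary electrophoresis after RT-PCR, gave the signal. Cells were HepG2 transfected with cis-element reporter units and treated 24 h; fitting was bidirectional relative to DMSO.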

[9] = ATG_TA_CIS: Attagene CIS-FACTORIAL HepG2 Assay for human TA Basal Promoter (AID 2282964); conditions: HepG2 Attagene CIS-factorial TA basal promoter reporter; actives raise or lower the signal
Procedure, shortened: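 Read-out: fluorescent reporter-transcript fragments resolved by capillary electrophoresis after RT-PCR and HpaI digestion. Source: HepG2 cells carrying transiently transfected multi-reporter cis constructs, treated 24 h. Endpoint fitted bidirectionally relative to DMSO.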

[10] = ATG_TCF_b_cat_CIS: Attagene CIS-FACTORIAL HepG2 Assay for human T-Cell-Factor with beta-catenin (TCF/b-cat) (AID 2282965); conditions: HepG2 TCF/beta-catenin cis-reporter transcription, actives raise or lower the signal
Procedure, shortened: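 Cells of the HepG2 line carry transiently transfected reporter units whose promoters respond to endogenous factors. Twenty-four hours post-dosing, reporter mRNA induction is measured by fluorescent RT-PCR and capillary electrophoresis, with DMSO as baseline.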

[11] = ATG_TAL_CIS: Attagene CIS-FACTORIAL HepG2 Assay for human TAL Basal Promoter (AID 2282966); conditions: HepG2 Attagene cis-factorial TAL promoter reporter; actives raise or lower the signal;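 note: background control endpoint measuring basal TAL promoter reporter mRNA not a specific factor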
Procedure, shortened: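 Basal-promoter background-control endpoint from a multiplexed HepG2 reporter panel. Cells were exposed 24 h, then reporter mRNA was read by RT-PCR/CE fluorescence and fitted in both directions relative to DMSO.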

[12] = ATG_TGFb_CIS: Attagene CIS-FACTORIAL HepG2 Assay for human Transforming Growth Factor (TGF) (AID 2282967); conditions: HepG2 Attagene CIS TGFb reporter, mRNA transcription; actives raise or lower the signal
Procedure, shortened: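 Transient MRTU transfection of HepG2 (FuGene 6). Dose 24 h. TriZol RNA, oligo(dT) RT, PCR, 6-FAM primer extension, HpaI cut, CE. Bidirectional fit, DMSO = baseline.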

[13] = ATG_VDRE_CIS: Attagene CIS-FACTORIAL HepG2 Assay for human Vitamin D Receptor Element (VDRE) (AID 2282968); conditions: HepG2 VDRE cis-reporter transcription, actives raise or lower the signal
Procedure, shortened: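 Compounds were applied for 24 h to HepG2 cells transfected with promoter-regulated reporter units. Total RNA was reverse-transcribed, and reporter amplicons were fluorescently labelled and sized by capillary electrophoresis.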

[14] = molecular target: Nuclear receptor subfamily 1 group I member 3 (Homo sapiens) (UniProt Q14994); assay: ATG_CAR_TRANS: Attagene TRANS-FACTORIAL HepG2 Assay for human Constitutive Androstane Receptor (CAR) (AID 2282969; active = hit-call score of the fitted dose curve at least 0.9, where 1 is the maximum;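 note: activators raise reporter mRNA above DMSO so AC50 marks induction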); conditions: HepG2 Attagene TRANS-FACTORIAL CAR reporter
Procedure, shortened: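 Transiently transfected HepG2, multiplex TRANS reporters (CAR-Gal4 chimera driving GAL4-UAS reporter). 24 h dosing. Readout: reporter transcript by RT-PCR + capillary electrophoresis, fluorescence intensity; positive direction vs DMSO.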

[15] = molecular target: Estrogen receptor (Homo sapiens) (UniProt P03372); assay: ATG_ERa_TRANS: Attagene TRANS-FACTORIAL HepG2 Assay for human Estrogen Receptor alpha (ERa) (AID 2282970; active = hit-call score of the fitted dose curve at least 0.9, where 1 is the maximum); conditions: HepG2 Attagene TRANS ERa GAL4 reporter, mRNA
Procedure, shortened: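 Gal4-fusion ERa transactivation, measured as reporter transcript level in transiently transfected HepG2 cells. Exposure 24 h; RT-PCR plus capillary electrophoresis with fluorescence detection.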

[16] = molecular target: Steroid hormone receptor ERR1 (Homo sapiens) (UniProt P11474); assay: ATG_ERRa_TRANS: Attagene TRANS-FACTORIAL HepG2 Assay for human Estrogen-Related Receptor alpha (ERRa) (AID 2282971; active = hit-call score of the fitted dose curve at least 0.9, where 1 is the maximum); conditions: HepG2 Attagene TRANS reporter, ERRa transactivation
Procedure, shortened: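 HepG2 cells transiently transfected with GAL4-UAS reporter units and chimeric NR-Gal4 constructs; after 24 hour compound incubation, reporter mRNA quantified by RT-PCR, fluorescent labelling and capillary electrophoresis, gain of signal versus DMSO.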

[17] = molecular target: X-box-binding protein 1 (Homo sapiens) (UniProt P17861); assay: ATG_Xbp1_CIS: Attagene CIS-FACTORIAL HepG2 Assay for human X-box Binding Protein 1 (XBP1) (AID 2282972); conditions: HepG2 XBP1 cis-element reporter, Attagene multiplex; actives raise or lower the signal
Procedure, shortened: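 Multiplexed cis-reporter readout in transfected HepG2 liver cells. Exposure lasted 24 hours. Activity in either direction was fitted against DMSO as negative control and baseline.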

[18] = ATG_M_19_TRANS: Attagene TRANS-FACTORIAL HepG2 Assay for M19 Transcription Factor (Internal Marker) (AID 2282974; active = hit-call score of the fitted dose curve at least 0.9, where 1 is the maximum); conditions: HepG2 Attagene TRANS-FACTORIAL M19 internal marker reporter
Procedure, shortened: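 Cells: human HepG2, transiently transfected with multiplexed reporter transcription units. Exposure: 24 h. Detection: RT-PCR of reporter mRNA with capillary electrophoresis. Analysis: gain-of-signal vs DMSO.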

[19] = ATG_RORE_CIS: Attagene CIS-FACTORIAL HepG2 Assay for human RAR-related Orphan Receptor Element (RORE) (AID 2282959); conditions: HepG2 Attagene cis-factorial RORE reporter, mRNA; actives raise or lower the signal
Procedure, shortened: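 Cells were HepG2 carrying transfected cis-regulated reporter constructs, dosed for 24 hours. Total RNA was reverse-transcribed and reporter cDNA amplified, fluorescently labeled and sized by capillary electrophoresis. Activity was fitted bidirectionally relative to DMSO.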

Chain of Nuclear receptor subfamily 1 group I member 3 (Homo sapiens) (Q14994 whole entry, looked up, the tested form may be a part): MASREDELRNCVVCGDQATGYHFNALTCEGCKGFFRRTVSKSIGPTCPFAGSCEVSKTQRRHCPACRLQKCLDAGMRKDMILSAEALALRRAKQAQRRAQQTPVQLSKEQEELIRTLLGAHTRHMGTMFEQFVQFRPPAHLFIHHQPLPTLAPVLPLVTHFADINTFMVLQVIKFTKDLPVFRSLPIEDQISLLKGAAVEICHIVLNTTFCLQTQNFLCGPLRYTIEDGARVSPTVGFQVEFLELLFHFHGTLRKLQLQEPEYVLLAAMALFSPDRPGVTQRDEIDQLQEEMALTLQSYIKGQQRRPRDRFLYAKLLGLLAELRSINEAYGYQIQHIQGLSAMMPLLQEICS
Chain of X-box-binding protein 1 (Homo sapiens) (P17861 whole entry, looked up): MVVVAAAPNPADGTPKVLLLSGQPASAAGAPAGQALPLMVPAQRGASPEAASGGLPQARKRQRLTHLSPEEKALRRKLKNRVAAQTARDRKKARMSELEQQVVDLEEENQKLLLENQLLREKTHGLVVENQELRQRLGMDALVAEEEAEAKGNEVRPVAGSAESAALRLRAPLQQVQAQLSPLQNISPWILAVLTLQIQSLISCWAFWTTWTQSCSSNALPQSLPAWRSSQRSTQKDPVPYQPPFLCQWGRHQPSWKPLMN
Chain of Signal transducer and activator of transcription 3 (Homo sapiens) (P40763 whole entry, looked up, the tested form may be a part): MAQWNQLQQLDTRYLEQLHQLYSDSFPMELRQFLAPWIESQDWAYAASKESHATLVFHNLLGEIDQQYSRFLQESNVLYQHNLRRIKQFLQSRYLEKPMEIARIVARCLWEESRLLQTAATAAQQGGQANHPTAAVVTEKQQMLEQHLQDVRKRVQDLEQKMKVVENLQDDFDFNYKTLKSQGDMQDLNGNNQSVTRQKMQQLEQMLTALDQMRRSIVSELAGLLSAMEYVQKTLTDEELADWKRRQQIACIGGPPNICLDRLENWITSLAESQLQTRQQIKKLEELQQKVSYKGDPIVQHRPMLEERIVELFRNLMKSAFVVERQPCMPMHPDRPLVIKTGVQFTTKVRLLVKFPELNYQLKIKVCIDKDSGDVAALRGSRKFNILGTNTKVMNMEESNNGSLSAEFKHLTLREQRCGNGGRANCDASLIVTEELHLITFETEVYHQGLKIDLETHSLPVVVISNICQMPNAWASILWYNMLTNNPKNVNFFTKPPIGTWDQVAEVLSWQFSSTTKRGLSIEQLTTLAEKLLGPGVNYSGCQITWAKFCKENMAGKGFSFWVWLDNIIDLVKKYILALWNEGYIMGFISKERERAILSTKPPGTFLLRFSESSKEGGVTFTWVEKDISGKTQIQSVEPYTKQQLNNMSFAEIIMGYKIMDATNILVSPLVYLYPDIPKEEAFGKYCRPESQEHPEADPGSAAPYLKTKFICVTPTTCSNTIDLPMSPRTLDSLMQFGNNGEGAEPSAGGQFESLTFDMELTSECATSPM
Chain of Steroid hormone receptor ERR1 (Homo sapiens) (P11474 whole entry, looked up, the tested form may be a part): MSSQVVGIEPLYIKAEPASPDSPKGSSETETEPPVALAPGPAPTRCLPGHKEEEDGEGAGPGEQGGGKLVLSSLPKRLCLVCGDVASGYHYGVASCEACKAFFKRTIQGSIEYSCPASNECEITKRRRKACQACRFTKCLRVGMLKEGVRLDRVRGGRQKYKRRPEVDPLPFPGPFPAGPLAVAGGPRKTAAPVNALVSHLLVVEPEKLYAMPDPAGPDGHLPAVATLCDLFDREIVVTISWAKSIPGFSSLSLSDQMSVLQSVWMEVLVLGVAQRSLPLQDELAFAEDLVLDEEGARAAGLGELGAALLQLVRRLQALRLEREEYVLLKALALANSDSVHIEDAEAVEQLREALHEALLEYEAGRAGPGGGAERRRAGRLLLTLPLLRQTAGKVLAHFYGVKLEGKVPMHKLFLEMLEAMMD
Chain of Estrogen receptor (Homo sapiens) (P03372 whole entry, looked up, the tested form may be a part): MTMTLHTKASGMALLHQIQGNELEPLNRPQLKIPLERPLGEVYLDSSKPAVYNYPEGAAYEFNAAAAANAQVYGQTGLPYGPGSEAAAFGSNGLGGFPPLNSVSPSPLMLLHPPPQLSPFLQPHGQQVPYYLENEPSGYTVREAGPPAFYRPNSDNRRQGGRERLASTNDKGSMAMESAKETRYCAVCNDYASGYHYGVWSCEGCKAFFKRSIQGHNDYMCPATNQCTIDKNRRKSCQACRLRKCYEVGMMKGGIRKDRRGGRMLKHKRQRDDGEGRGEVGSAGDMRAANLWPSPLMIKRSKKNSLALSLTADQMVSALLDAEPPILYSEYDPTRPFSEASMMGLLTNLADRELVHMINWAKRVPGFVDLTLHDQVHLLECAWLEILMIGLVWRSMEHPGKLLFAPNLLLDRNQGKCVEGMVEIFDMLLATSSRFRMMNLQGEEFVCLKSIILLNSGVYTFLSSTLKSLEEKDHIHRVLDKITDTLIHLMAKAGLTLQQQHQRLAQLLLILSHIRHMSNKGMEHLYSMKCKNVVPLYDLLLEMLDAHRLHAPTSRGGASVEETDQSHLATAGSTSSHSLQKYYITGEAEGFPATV
Chain of Transcription factor Sp1 (Homo sapiens) (P08047 whole entry, looked up): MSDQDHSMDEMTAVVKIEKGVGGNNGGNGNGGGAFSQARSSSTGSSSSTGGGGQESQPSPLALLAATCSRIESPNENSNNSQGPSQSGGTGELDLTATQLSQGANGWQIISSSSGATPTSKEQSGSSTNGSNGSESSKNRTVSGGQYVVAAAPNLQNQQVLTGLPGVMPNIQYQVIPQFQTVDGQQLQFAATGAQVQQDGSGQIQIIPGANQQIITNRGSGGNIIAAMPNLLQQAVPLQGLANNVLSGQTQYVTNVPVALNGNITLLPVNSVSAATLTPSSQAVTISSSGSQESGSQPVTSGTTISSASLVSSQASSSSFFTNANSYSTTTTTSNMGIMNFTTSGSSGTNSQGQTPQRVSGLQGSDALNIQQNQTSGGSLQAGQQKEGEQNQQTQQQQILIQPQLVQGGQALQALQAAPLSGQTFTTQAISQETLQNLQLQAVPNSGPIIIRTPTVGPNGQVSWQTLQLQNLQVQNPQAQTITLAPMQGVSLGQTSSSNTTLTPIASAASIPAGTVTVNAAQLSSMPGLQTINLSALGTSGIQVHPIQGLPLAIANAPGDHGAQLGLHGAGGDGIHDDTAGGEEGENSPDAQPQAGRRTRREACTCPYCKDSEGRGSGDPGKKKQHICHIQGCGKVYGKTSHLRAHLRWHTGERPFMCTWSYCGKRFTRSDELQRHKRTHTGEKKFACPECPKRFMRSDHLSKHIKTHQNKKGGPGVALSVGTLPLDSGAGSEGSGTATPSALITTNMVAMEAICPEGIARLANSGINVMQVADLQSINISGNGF
Chain of Paired box protein Pax-6 (Homo sapiens) (P26367 whole entry, looked up): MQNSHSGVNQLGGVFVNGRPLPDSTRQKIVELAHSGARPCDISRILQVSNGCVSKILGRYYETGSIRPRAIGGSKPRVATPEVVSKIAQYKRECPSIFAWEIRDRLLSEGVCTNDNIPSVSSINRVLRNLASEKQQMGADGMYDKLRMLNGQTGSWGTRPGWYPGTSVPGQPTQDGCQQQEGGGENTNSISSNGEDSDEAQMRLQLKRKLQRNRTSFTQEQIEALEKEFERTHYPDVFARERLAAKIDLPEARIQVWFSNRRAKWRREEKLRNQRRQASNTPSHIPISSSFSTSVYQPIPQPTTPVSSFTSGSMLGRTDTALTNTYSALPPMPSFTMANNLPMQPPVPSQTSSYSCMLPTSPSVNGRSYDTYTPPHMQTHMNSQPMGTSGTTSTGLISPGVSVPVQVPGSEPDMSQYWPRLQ

O=C1C2CC=CCC2C(=O)N1SC(Cl)(Cl)Cl (stereo unspecified)
outcome [1]: inactive | outcome [2]: inactive | outcome [3]: inactive | outcome [4]: inactive | outcome [5]: inactive | outcome [6]: inactive | outcome [7]: inactive | outcome [8]: inactive | outcome [9]: inactive | outcome [10]: inactive | outcome [11]: inactive | outcome [12]: inactive | outcome [13]: inactive | outcome [14]: inactive | outcome [15]: inactive | outcome [16]: inactive | outcome [17]: inactive | outcome [18]: inactive

CCOc1cc(C(C)(C)C)ccc1C1COC(c2c(F)cccc2F)=N1 (stereo unspecified)
outcome [1]: inactive | outcome [2]: inactive | AC50 [3]: 0.593 µM (active) | outcome [4]: inactive | outcome [19]: inactive | outcome [5]: inactive | outcome [6]: inactive | outcome [7]: inactive | outcome [8]: inactive | outcome [9]: inactive | outcome [10]: inactive | outcome [11]: inactive | outcome [12]: inactive | AC50 [13]: 1.36 µM (active) | outcome [14]: inactive | outcome [15]: inactive | outcome [16]: inactive | outcome [17]: inactive | outcome [18]: inactive

COCC(=O)N(c1c(C)cccc1C)C(C)C(=O)OC (stereo unspecified)
outcome [1]: inactive | AC50 [3]: 9.28 µM (active) | outcome [4]: inactive | outcome [19]: inactive | outcome [5]: inactive | outcome [6]: inactive | outcome [7]: inactive | outcome [8]: inactive | outcome [9]: inactive | outcome [10]: inactive | outcome [11]: inactive | outcome [12]: inactive | outcome [13]: inactive | outcome [14]: inactive | outcome [15]: inactive | outcome [16]: inactive | outcome [17]: inactive | outcome [18]: inactive

CCCCC(O)(Cn1cncn1)c1ccc(Cl)cc1Cl (stereo unspecified)
outcome [1]: inactive | AC50 [2]: 31 µM (active) | AC50 [3]: 13 µM (active) | outcome [4]: inactive | AC50 [19]: 24.7 µM (active) | outcome [5]: inactive | outcome [6]: inactive | outcome [7]: inactive | AC50 [8]: 50 µM (active) | AC50 [9]: 65 µM (active) | outcome [10]: inactive | outcome [11]: inactive | outcome [12]: inactive | AC50 [13]: 23.6 µM (active) | outcome [14]: inactive | AC50 [15]: 16.9 µM (active) | outcome [17]: inactive

COP(=S)(OC)SCn1nnc2ccccc2c1=O
AC50 [1]: 36.3 µM (active) | outcome [2]: inactive | AC50 [3]: 5.87 µM (active) | outcome [4]: inactive | AC50 [19]: 31 µM (active) | outcome [5]: inactive | AC50 [6]: 32.5 µM (active) | AC50 [7]: 19.8 µM (active) | outcome [8]: inactive | outcome [9]: inactive | outcome [10]: inactive | outcome [11]: inactive | outcome [12]: inactive | AC50 [13]: 10.3 µM (active) | AC50 [15]: 45.4 µM (active) | AC50 [17]: 18.7 µM (active) | outcome [18]: inactive

COP(=S)(OC)Oc1ccc([N+](=O)[O-])c(C)c1
outcome [1]: inactive | outcome [2]: inactive | AC50 [3]: 13.5 µM (active) | AC50 [4]: 50 µM (active) | AC50 [19]: 50 µM (active) | outcome [5]: inactive | outcome [6]: inactive | AC50 [7]: 14 µM (active) | outcome [8]: inactive | outcome [9]: inactive | outcome [10]: inactive | outcome [11]: inactive | outcome [12]: inactive | AC50 [13]: 34.1 µM (active) | outcome [14]: inactive | AC50 [15]: 17.9 µM (active) | outcome [16]: inactive | AC50 [17]: 50 µM (active) | outcome [18]: inactive

CCC(C)n1c(=O)[nH]c(C)c(Br)c1=O (stereo unspecified)
outcome [1]: inactive | outcome [2]: inactive | AC50 [3]: 50 µM (active) | outcome [19]: inactive | outcome [5]: inactive | outcome [6]: inactive | outcome [7]: inactive | outcome [8]: inactive | outcome [9]: inactive | outcome [10]: inactive | outcome [11]: inactive | outcome [12]: inactive | outcome [13]: inactive | outcome [14]: inactive | outcome [15]: inactive | outcome [16]: inactive | outcome [17]: inactive | outcome [18]: inactive
